# Biological target: GABRA1
# Assay: pooled miR-30 sensor sort-seq; sequence = guide strand
# Settings: shRNA
# Further: reference of the scale not given here.
row,Sequence,sensor-assay potency score (higher = more potent)
1,TATATATCTACAAATGACCTAG,0.243
2,TTAAATATCTGTTAAACTCTAT,-0.0161
3,TAGCTTGTGAAATTTAGGCAGG,-0.747
4,TTACACGCTCTCCCAATCCTGG,-1.04
5,ATTGTCATAACCATCTAGGAGT,-0.817
6,TACAATGAGCAACTGCACCTTT,0.167
7,TACTGTGGCAAACTCAATCAGA,-0.32
8,TACTTGACTGGACAATTCCAGA,-1.07
9,TTGTATAAGCATAACTTCCAAA,-0.726
10,TTTCTTGTATCTTTGAACCATC,-0.813
11,TTTATCTCTAAAACATCTGGGC,0.106
12,TCTGCTACAACCACTGAGCGTG,-0.543

# Biological target: GABRB2
# Assay: as above
# Settings: shRNA
row,Sequence,sensor-assay potency score (higher = more potent)
1,TTTCTCTTAAGCTTAAAGCTGA,-0.0649
2,TACATTATAGGACAGCCTCTTA,-0.982
3,TTCAGGAGTCTATCCACCGTCT,0.156
4,TCATAGGCTAGCATTGTGCTTC,-0.299
5,TAGGCTAGCATTGTGCTTCTGG,0.754
6,TTAACCAGCGACATATTACTAG,-0.576
7,TTAAAGCTGAGGGATAACCTGG,-0.689
8,TATTACATTATAGGACAGCCTC,-0.766
9,TCTGAGTCCATAAAGGACGGTG,-0.531
10,TCAGAAACCATATCGATGCTGG,0.313
11,TTATCGTTCAGGAAATAGGTAT,-0.408
12,TTACATTATAGGACAGCCTCTT,-0.0422
13,TGAAGCATCGTAATTAATCCAG,-0.467
14,TTGCGCCACATGTCGTTCCAGA,-0.912
15,TTAATCCAGAAGGAGACCCAGG,-0.469
16,TTTGTAATCTACAATAGAGAAC,-1.05
17,TGAAAGTACATTGTCAAGGTAT,0.245
18,TATCTCTCCAGGCTTGTTGAAA,-1.12
19,TTGTTGAAAGTACATTGTCAAG,-1.79
20,TAATCTACAATAGAGAACTGTG,-0.184
21,TCTACAATAGAGAACTGTGGAA,-0.939
22,TTTCAGGAGTCTATCCACCGTC,-0.228

# Biological target: GABRP
# Assay: as above
# Settings: shRNA
row,Sequence,sensor-assay potency score (higher = more potent)
1,TTTTCTCGGAAGACAAACTTGA,-0.264
2,ATAGTGATCAACATTACTGGGG,0.527
3,ATAATCAACAATCCTGCCCATC,-0.969
4,AACTTGAACTTGTCGCTGGTTT,-0.459
5,TAGTCAACGTTGTCGCTGGAAA,-1.15
6,TTTCATTGTCAAGTCACTGTAG,0.714

# — the OligoGym collection
